Data published in PubChem BioAssay (NCI).
About 83,000 compounds went through this panel and 20% of them were active in at least one assay; those are over-represented in the sample as a whole.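 Single-concentration screen, 48 h exposure, 96-well plates. Endpoint: percent growth. Below 10 = active.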 Unmarked numbers belong to inactive results. Activity calls are given as the source filed them.

These compounds were tested on M14 melanoma (assay: NCI-60 one-dose screen, 48 h (100 = growth as untreated, 0 = no growth, -100 = all killed)). Settings: 10 µM unless noted.

SMILES | growth
NC(CCl)=NCC12CC3CC(CC(C3)C1)C2 | -61.3% (active)
COc1ccc2c(c1)Nc1ccccc1S2 | 101%
CN1CCCN(C(c2ccccc2)c2ccc(Br)cc2)CC1 (configuration not stated) | -8.62% (active)
CCNc1ncnc2[nH]ncc12 | 107%
CC(C)(CC(=O)O)CC(=O)O | 101%
CCc1ccccc1C(=O)N(CC)CC | 103%
COc1cc2c(c(OC)c1OC)-c1ccc(SC)c(=O)cc1[C@@H](NC1OC(CO)C(O)C(O)C1O)CC2 (some centres not stated) | 11.3%
O=[N+]([O-])c1c(Cl)ncnc1Cl | 118%
CCN(C(=O)Nc1ccccc1Cl)c1ccccc1 | 111%
CC(C)(C)CC1(C)NC(=O)NC1=O (configuration not stated) | 104%
O=C(c1ccc(Cl)cc1)N1CCCCC1 | 104%
CC(C)c1ccccc1NC(=O)N1CCC(C(C)C)CC1 | 107%
C=C1SC(=Nc2c(C)cccc2C)N(c2nc(Cl)nc(Cl)n2)C12CCCCC2 | 97.9%
CCCCCCCCCCCCCCCCOc1ccccc1NC(=O)CC(C)=O | 109%
O=C(O)CC1=CCCCC1 | 95.8%
CCOC(=O)c1ccc(Nc2sc(C(=O)c3ccc(Br)cc3)c(N)c2C#N)cc1 | 29.4%
NNc1ncnc2c1ncn2C1OC(CO)C(O)C1O (configuration not stated) | 31.6%
NS(=O)(=O)c1cc(=O)[nH]c(=O)[nH]1 | 102%
CC(C)NC(=O)OCc1c(COC(=O)NC(C)C)c(-c2ccc(Cl)cc2)n2c1CCC2 | 33.2%

SMILES | growth
Cc1ccnc(Nc2nc3ccccc3[nH]2)n1 | 97%
NNc1ncnc2nc[nH]c12 | 48%
O=S(=O)(O)c1cccnc1 | 140%
O=C(O)c1cc(I)ccc1O | 110%
Nc1nc2nnc(-c3ccccc3)c(-c3ccccc3)n2n1 | 127%
Nc1cc(N)ncn1 | 97.2%
Clc1ncnc2nc[nH]c12 | 97.5%
N=C(N)c1nn(C2OC(CO)C(O)C2O)c2nc[nH]c(=O)c12 (configuration not stated) | -54.8% (active)
CCN(CC)CCCC(C)NC(=S)N/N=C(\C)c1ccccn1 (configuration not stated) | 37.2%
C[n+]1c(/C=C\C=C\N2CCCCC2)sc2ccccc21 | 0.396% (active)
S=c1nc2[nH]c3ccccc3c2n[nH]1 | 107%
Cn1c2ccccc2c2nnc(NCCCCO)nc21 | 88%
O=C(NC1CCCCC1)c1ccc(Cl)cc1 | 105%
CNc1ccccc1C(=O)N/N=C/C=C/c1ccccc1 | 17.1%
C[n+]1cc2cc3c(cc2c2ccccc21)OCO3 | 81.4%
CN(C)c1ncnc2c1cnn2C | 103%
CC(C)(C)NCCC(O)c1cc(C(F)(F)F)nc2c(C(F)(F)F)cccc12 (configuration not stated) | 84.6%
Cc1ccc(NC(=S)N2CCOCC2)cc1C | 93.1%
